# Compound activity (PubChem BioAssay)
# Mcl-1 Bim block: inhibitors of Bim peptide binding to Mcl-1, primary screen, biochemical, bead-based flow cytometry, multiplex | 0.1% of 190,000 active | AID 1009, 2008 | inhibition, % at 10 µM | Bim peptide-Mcl-1 binding | Induced myeloid leukemia cell differentiation protein Mcl-1 (Homo sapiens), Q07820; in the data active = inhibition above about 40%;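 also: 0% = no compound tracer wells and 100% = peptide blocker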
# Target sequence (Q07820 whole entry, looked up): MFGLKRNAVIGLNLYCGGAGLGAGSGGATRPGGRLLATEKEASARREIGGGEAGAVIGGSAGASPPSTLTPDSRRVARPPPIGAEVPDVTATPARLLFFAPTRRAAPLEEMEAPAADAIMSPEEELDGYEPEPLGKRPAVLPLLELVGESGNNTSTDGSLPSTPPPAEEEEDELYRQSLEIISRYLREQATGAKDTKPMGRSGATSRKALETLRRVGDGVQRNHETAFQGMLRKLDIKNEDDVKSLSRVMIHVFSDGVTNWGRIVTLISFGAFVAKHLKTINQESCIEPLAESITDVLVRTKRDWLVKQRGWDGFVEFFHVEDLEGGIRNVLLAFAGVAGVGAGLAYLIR
# TLR4-MyD88 BLA: inhibitors of TLR4-MyD88 association in cells, primary screen, cell-based, HeLa CL3-4, BLA complementation, FRET ratio | HeLa CL3-4 TLR4/MyD88 BLA complementation | inhibition, % at 8.4 µM | AID 861, 2007 | 0.18% of 200,000 active; in the data active = inhibition above about 25%;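 also: 0% = vehicle and 100% = reference inhibitor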
# NOD2 RIPK2 PPI: NOD2-RIPK2 binding disruptors in cells, primary screen, fluorescence, CHO cells, BLA complementation | Receptor-interacting serine/threonine-protein kinase 2 (Homo sapiens), O43353 | CCF4 ratio | inhibition, % at 4.98 µM | 0.38% of 360,000 active | AID 624267, 2012; in the data active = inhibition above about 21%;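 also: 0% = vehicle only and 100% = reference blocker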
# TLR9-MyD88 inh: inhibitors of TLR9-MyD88 association in cells, primary screen, cell-based, CHO, BLA complementation, fluorescence | CCF4 FRET ratio | inhibition, % at 4.98 µM | Toll-like receptor 9 (Homo sapiens) + Myeloid differentiation primary response protein … | 0.21% of 340,000 active;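 active = inhibition above the mean over all tested compounds plus 3 SD, cut at about 21% in these data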;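 also: 0% = DMSO only wells and 100% = clavulanate BLA inhibitor control wells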
# Mcl1 Bid PPI: Mcl-1/Bid binding inhibitors, primary screen, biochemical, TR-FRET, 1536-well; AID 1021, 2008; TR-FRET Mcl-1/Bid-Dy647 peptide binding; Induced myeloid leukemia cell differentiation protein Mcl-1 (Homo sapiens), Q07820; inhibition, % at 21.7 µM; 0.97% of 220,000 active;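 active = compounds that cut the binding signal by more than half at the single screening dose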;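 also: His-tagged Mcl-1 with europium anti-His antibody binding Bid BH3 peptide; 0% = Mcl-1 plus peptide wells and 100% = peptide-only wells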
# Mcl1-Noxa inh: Mcl-1/Noxa binding inhibitors, primary screen, biochemical, TR-FRET, 1536-well; 1.5% of 220,000 active; inhibition, % at 21.7 µM; TR-FRET Mcl-1/Noxa peptide binding, 2 h; AID 1022, 2008; Induced myeloid leukemia cell differentiation protein Mcl-1 (Homo sapiens), Q07820;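 active = compounds that cut the protein-peptide binding signal by more than 50% relative to plate controls in a single-dose test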;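 also: His-tagged Mcl-1 with rhodamine Noxa BH3 peptide and terbium anti-His antibody; 0% = Mcl-1 plus Noxa peptide wells and 100% = peptide-only wells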
# Starred values were filed as active, the others as inactive; / = no result given. Only some compounds are listed: those with a hit (about 1.8% of all), similar ones and a draw of the others.
SMILES,Mcl-1 Bim block,TLR4-MyD88 BLA,NOD2 RIPK2 PPI,TLR9-MyD88 inh,Mcl1 Bid PPI,Mcl1-Noxa inh
COC(=O)C(CC(=O)c1cccc(OC)c1)c1ccc(F)cc1 (stereo not drawn),0,-3,-11,-11,-20,-2
COc1ccc(CCNC(=O)c2ccc(Cl)cc2Cl)cc1OC,-2,-3,-9,-6,83*,-1
O=C(O)COc1ccccc1C(Nc1ccccn1)c1cc(Cl)c2cccnc2c1O (stereo not drawn),-5,9,12,13,74*,91*
CCOC(=O)c1c(NC(=O)CN2C(=O)C(=O)N(C(C)C)C2=O)sc(C)c1CC,/,/,-3,-9,/,/
COc1cc(/C=C(\CC(=O)O)c2nc3ccccc3s2)cc(OC)c1O,-1,4,-1,-5,19,58*
O=C(CCSCc1ccccc1Cl)NCc1ccco1,1,4,7,4,-23,12
CC(=O)Nc1nc2cc3c(cc2s1)OCO3,-1,-1,-5,2,-18,-2
O=C(O)CCC(CNS(=O)(=O)c1ccccc1)C(F)(F)F (stereo not drawn),2,-7,-2,-8,0,70*
CCOc1ccc(OCCN(C)Cc2ccccc2)cc1,-5,-11,2,6,59*,10
CC(NC(=O)Cn1ncc(Cl)c(Cl)c1=O)C12CC3CC(CC(C3)C1)C2 (stereo not drawn),-3,21,66*,23*,-17,15
Nn1c(SCC(=O)NC(=O)NCc2ccco2)nnc1-c1ccc(OC(F)F)cc1,-4,12,3,0,18,96*
CN(C)CCN(Cc1ccc(Cl)cc1)c1ccccn1,-1,6,-8,2,1,61*
COc1ccc(-c2cc(C(=O)Nc3c(F)cc(F)cc3Br)no2)cc1,/,/,2,10,/,/
Cc1cc(O)c(C(C)C)cc1NC(=O)Nc1ccc([N+](=O)[O-])cc1,/,/,2,1,/,/
CCn1nc([N+](=O)[O-])c2c(-c3nc4ccccc4o3)c(N)n(CCCOC)c2c1=O,1,3,-1,5,27,52*
O=C(Nc1ccc(N2CCOCC2)cc1)c1cnsn1,0,-6,0,4,-3,23
O=C(COc1ccccc1C(=O)O)Nc1ccc(SC(F)F)cc1,-1,25*,1,2,8,-3
Cc1cc(C(=O)N/N=C/c2cc(N=Nc3ccccc3)ccc2O)n[nH]1,0,11,7,6,25,95*
Oc1ccc(/C=N/Nc2cccc3cccnc23)c(O)c1,0,14,4,-7,-39,62*
CCOC(=O)C1CCN(C(=O)C2CCN(S(=O)(=O)c3ccc4ccccc4c3)CC2)CC1,/,/,-6,-9,/,/
Cc1c(Cc2ccccc2)sc(NC(=O)/C=C/c2cccc3ccccc23)c1C(N)=O,-5,-1,-6,-8,-45,59*
CCCCn1c(-c2ccc(Cl)cc2)nc2c(=O)n(C)c(=O)[nH]c21,-1,4,2,-6,-29,76*
CC(C)C[C@@H](COCc1ccc(C(F)(F)F)cc1)N1CCN(C(=O)c2ccc(C(F)(F)F)cc2)CCC1=O,/,/,1,/,/,/
O=C(CN1CCN(c2ccccc2)CC1)NC(=O)NCc1ccco1,-1,1,6,9,-15,16
Cc1cccnc1NC(=O)c1ccc(Cl)c(S(=O)(=O)N2CCCCC2)c1,/,/,-7,-15,/,/
SMILES,Mcl-1 Bim block,TLR4-MyD88 BLA,NOD2 RIPK2 PPI,TLR9-MyD88 inh,Mcl1 Bid PPI,Mcl1-Noxa inh
COC(=O)c1sc(-c2ccc(C(C)(C)C)cc2)cc1NC(=O)c1ccccc1C(=O)O,/,/,-9,-3,8,51*
Cc1ccc(Cl)c(OCCCCN(C)Cc2ccccc2)c1,-4,9,-2,-8,52*,16
CN(C)c1ccc(NC(=O)CCCc2ccccc2)cc1,-1,-11,5,-8,7,79*
CN(C(=O)NC1CCCCC1)c1ccccc1,51*,2,-4,8,-25,-7
COc1ccc(OC)c(NC(=O)CCN2CCCC(C)C2)c1 (stereo not drawn),0,-11,-4,6,51*,32
O=C(CN1C(=O)S/C(=C\C=C\c2ccccc2)C1=O)Nc1ccc(O)cc1,-6,-2,1,-7,8,55*
O=C1C(Cl)=C(NCCc2ccccc2)C(=O)N1CCc1ccccc1,0,2,14,-6,-42,1
CCC(=O)N(C)C[C@@H]1Oc2ncc(Br)cc2C(=O)N([C@@H](C)CO)C[C@H]1C,/,/,-10,1,/,/
CCN(CC)CCOc1cc2c(nn1)Oc1ccccc1N2C,4,2,-15,-1,54*,37
CCOc1ccc(C(Nc2cccnc2)c2cc(Cl)c3cccnc3c2O)cc1 (stereo not drawn),-5,15,3,6,95*,96*
O=C(O)CSCC(=O)Nc1ccc(-c2nc3ccccc3s2)cc1,/,/,7,/,-10,56*
NC(=O)C(=O)N/N=C/c1c2ccccc2cc2ccccc12,/,/,-3,-3,/,/
CCCCCCn1c(SCC(=O)NC2CCS(=O)(=O)C2)nc2ccccc2c1=O (stereo not drawn),/,/,2,-15,/,/
CN1CCN(c2ccc(NC(=O)COc3ccccc3Cl)cc2)CC1,0,2,2,-1,63*,9
CN(C)c1ccc(NS(=O)(=O)c2cc(Cl)ccc2Cl)cc1,-4,-7,-4,11,-51,69*
CCOC(=O)NNc1ccc2nonc2c1[N+](=O)[O-],/,/,/,/,-10,97*
O=C(Nc1ccccc1C(=O)NCc1cccnc1)c1ccccc1F,/,/,-1,-7,/,/
O=C(O)c1ccc(Nc2nc(-c3cccnc3)cs2)cc1O,/,/,-7,4,/,/
CCn1cc(C(=O)N[C@H](C(=O)NCCCO)C(C)C)c(=O)c2cc3c(cc21)OCO3,/,/,-7,-1,/,/
CCc1ccc(C2=CC(c3cc(Br)ccc3F)n3ncnc3N2)cc1 (stereo not drawn),-6,17,38*,29*,-14,26
CN(C)c1ccc(/C=C/c2ccc3ccccc3[n+]2C)cc1,-7,4,-5,-4,-57,47
CCC1(c2ccccc2)NC(=O)N(CC(=O)Nc2ccc(N3CCCC3)cc2C)C1=O (stereo not drawn),/,/,6,-2,/,/
